Records with an inconclusive call do not appear. A call without a number means that no potency is given here. Calls of active or inactive are those of the source. The call rests on the fitted dose curve; in most records, active means well fitted inhibition curve with a large enough effect; inconclusive means small, poorly fitted or top-dose-only effect; inactive means flat fitted curve, though single readings scatter.
tested on: CP305; assay: qHTS profiling for inhibitors of Plasmodium falciparum proliferation (AID 504749); further: nearly all actives have a fitted effect of over 60% in size; conditions: P. falciparum in erythrocytes, SYBR Green DNA, 72 h; series mostly up to 28.7 µM
In short: (§1)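 P. falciparum-infected erythrocytes (0.3% parasitemia, 2.5% hematocrit final) were exposed to compounds for 72 h at 37 C in 5% CO2, then lysed with SYBR Green buffer overnight at room temperature; parasite DNA fluorescence was normalized to artemisinin and DMSO controls.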
Potency means the concentration at half of the fitted maximal effect.

| Structure (SMILES) | Potency |
| --- | --- |
| CC(=O)O[C@H]1CC[C@H]2[C@@H]3CCC4=CC(=O)CCC4=C3C=C[C@]12C | inactive |
| CC[N+](C)(CC)CCOC(=O)C(O)(c1ccccc1)c1ccccc1 | inactive |
| O=C1C2CC=CCC2C(=O)N1SC(Cl)(Cl)Cl (stereo unspecified) | inactive |
| [O]=[Cd] | inactive |
| [O]=[Cr](=[O])([OH])[O][Cr](=[O])(=[O])[OH] | inactive |
| ClC=C(Cl)Cl | inactive |
| CCC(C)(S(=O)(=O)CC)S(=O)(=O)CC | inactive |
| C[CH2][Hg][S]c1ccccc1C(=O)O | 3.79 µM (active) |
| C[C@]12CCC(=O)C[C@@H]1CC[C@@H]1[C@@H]2CC[C@]2(C)[C@@H](O)CC[C@@H]12 | inactive |
| CNC(C)C(O)c1ccc(O)cc1 (stereo unspecified) | inactive |
| ClCC1CO1 (stereo unspecified) | inactive |
| CCNC(C)Cc1cccc(C(F)(F)F)c1 (stereo unspecified) | inactive |
| CN1C2CCC1CC(OC(c1ccccc1)c1ccc(Cl)cc1)C2 (stereo unspecified) | 12 µM (active) |
| COC([CH2][Hg])CNC(=O)c1ccccc1OCC(=O)O (stereo unspecified) | inactive |
| CCON=O | inactive |
| Clc1ccccc1Cl | inactive |
| CCC(N)Cc1c[nH]c2ccccc12 (stereo unspecified) | inactive |
| O[C@H]1[C@H]2[C@H](O)CCCN2C[C@H]1O | inactive |
| C[N+]1(C)C2CCC1CC(OC(=O)c1c[nH]c3ccccc13)C2 (stereo unspecified) | inactive |
| Clc1ccc(Cl)cc1 | inactive |

| Structure (SMILES) | Potency |
| --- | --- |
| CC(C)(O)C1C2OC(=O)C1C1(O)CC3OC34C(=O)OC2C14C (stereo unspecified) | inactive |
| O=[N+]([O-])C(Br)(CO)CO | inactive |
| CC(C)Nc1ccc(Nc2ccccc2)cc1 | 13.5 µM (active) |
| FC(F)OC(F)(F)C(F)Cl (stereo unspecified) | inactive |
| CC(=O)OO | inactive |
| CN1c2ccccc2C(NCCCCCCC(=O)O)c2ccc(Cl)cc2S1(=O)=O (stereo unspecified) | inactive |
| CCCC(C)C1(CC)C(=O)NC(=O)NC1=O (stereo unspecified) | inactive |
| C=CCN1CCC23c4c5ccc(O)c4O[C@H]2C(=O)CC[C@@]3(O)C1C5 (stereo partly specified) | inactive |
| ClC(Cl)(Cl)Cl | inactive |
| Oc1cc(Cl)c(Cl)cc1Cl | inactive |
| O=CC=O | inactive |
| CCCC(C)(COC(N)=O)COC(=O)NC1CC1 (stereo unspecified) | inactive |
| N#CN | inactive |
| O=C(CS(=O)C(c1ccccc1)c1ccccc1)NO (stereo unspecified) | inactive |
| ClC1C(Cl)C(Cl)C(Cl)C(Cl)C1Cl (stereo unspecified) | inactive |
| O=Cc1ccco1 | inactive |
| O=S(=O)(O)c1cc(O)ccc1O | inactive |
| CCCCNCC(O)c1ccc(O)cc1 (stereo unspecified) | inactive |
| O=C1CCCCC1CN1CCCCC1 (stereo unspecified) | inactive |

tested on: CP315; assay: as above; conditions: P. falciparum in erythrocytes, SYBR Green DNA, 72 h; series mostly up to 28.7 µM
In short: as §1

| Structure (SMILES) | Potency |
| --- | --- |
| CC(=O)O[C@H]1CC[C@H]2[C@@H]3CCC4=CC(=O)CCC4=C3C=C[C@]12C | inactive |
| CC[N+](C)(CC)CCOC(=O)C(O)(c1ccccc1)c1ccccc1 | inactive |
| O=C1C2CC=CCC2C(=O)N1SC(Cl)(Cl)Cl (stereo unspecified) | inactive |
| [O]=[Cd] | inactive |
| [O]=[Cr](=[O])([OH])[O][Cr](=[O])(=[O])[OH] | inactive |
| ClC=C(Cl)Cl | inactive |
| CCC(C)(S(=O)(=O)CC)S(=O)(=O)CC | inactive |
| C[CH2][Hg][S]c1ccccc1C(=O)O | 4.26 µM (active) |
| C[C@]12CCC(=O)C[C@@H]1CC[C@@H]1[C@@H]2CC[C@]2(C)[C@@H](O)CC[C@@H]12 | inactive |
| CNC(C)C(O)c1ccc(O)cc1 (stereo unspecified) | inactive |
| ClCC1CO1 (stereo unspecified) | inactive |
| CCNC(C)Cc1cccc(C(F)(F)F)c1 (stereo unspecified) | inactive |
| COC([CH2][Hg])CNC(=O)c1ccccc1OCC(=O)O (stereo unspecified) | inactive |
| CCON=O | inactive |
| Clc1ccccc1Cl | inactive |
| CCC(N)Cc1c[nH]c2ccccc12 (stereo unspecified) | inactive |
| O[C@H]1[C@H]2[C@H](O)CCCN2C[C@H]1O | inactive |
| C[N+]1(C)C2CCC1CC(OC(=O)c1c[nH]c3ccccc13)C2 (stereo unspecified) | inactive |
| Clc1ccc(Cl)cc1 | inactive |

| Structure (SMILES) | Potency |
| --- | --- |
| CC(C)(O)C1C2OC(=O)C1C1(O)CC3OC34C(=O)OC2C14C (stereo unspecified) | inactive |
| O=[N+]([O-])C(Br)(CO)CO | inactive |
| CC(C)Nc1ccc(Nc2ccccc2)cc1 | 4.78 µM (active) |
| FC(F)OC(F)(F)C(F)Cl (stereo unspecified) | inactive |
| CC(=O)OO | inactive |
| CN1c2ccccc2C(NCCCCCCC(=O)O)c2ccc(Cl)cc2S1(=O)=O (stereo unspecified) | inactive |
| CCCC(C)C1(CC)C(=O)NC(=O)NC1=O (stereo unspecified) | inactive |
| C=CCN1CCC23c4c5ccc(O)c4O[C@H]2C(=O)CC[C@@]3(O)C1C5 (stereo partly specified) | inactive |
| ClC(Cl)(Cl)Cl | inactive |
| Oc1cc(Cl)c(Cl)cc1Cl | inactive |
| O=CC=O | inactive |
| CCCC(C)(COC(N)=O)COC(=O)NC1CC1 (stereo unspecified) | inactive |
| N#CN | inactive |
| O=C(CS(=O)C(c1ccccc1)c1ccccc1)NO (stereo unspecified) | inactive |
| ClC1C(Cl)C(Cl)C(Cl)C(Cl)C1Cl (stereo unspecified) | inactive |
| O=Cc1ccco1 | inactive |
| O=S(=O)(O)c1cc(O)ccc1O | inactive |
| CCCCNCC(O)c1ccc(O)cc1 (stereo unspecified) | inactive |
| O=C1CCCCC1CN1CCCCC1 (stereo unspecified) | inactive |

tested on: CP325; assay: as above; conditions: P. falciparum in erythrocytes, SYBR Green DNA, 72 h; series mostly up to 28.7 µM
In short: as §1

| Structure (SMILES) | Potency |
| --- | --- |
| CC(=O)O[C@H]1CC[C@H]2[C@@H]3CCC4=CC(=O)CCC4=C3C=C[C@]12C | inactive |
| CC[N+](C)(CC)CCOC(=O)C(O)(c1ccccc1)c1ccccc1 | inactive |
| O=C1C2CC=CCC2C(=O)N1SC(Cl)(Cl)Cl (stereo unspecified) | inactive |
| [O]=[Cd] | inactive |
| [O]=[Cr](=[O])([OH])[O][Cr](=[O])(=[O])[OH] | inactive |
| ClC=C(Cl)Cl | inactive |
| CCC(C)(S(=O)(=O)CC)S(=O)(=O)CC | inactive |
| C[CH2][Hg][S]c1ccccc1C(=O)O | 1.69 µM (active) |
| C[C@]12CCC(=O)C[C@@H]1CC[C@@H]1[C@@H]2CC[C@]2(C)[C@@H](O)CC[C@@H]12 | inactive |
| CNC(C)C(O)c1ccc(O)cc1 (stereo unspecified) | inactive |
| ClCC1CO1 (stereo unspecified) | inactive |
| CCNC(C)Cc1cccc(C(F)(F)F)c1 (stereo unspecified) | inactive |
| CN1C2CCC1CC(OC(c1ccccc1)c1ccc(Cl)cc1)C2 (stereo unspecified) | 9.53 µM (active) |
| COC([CH2][Hg])CNC(=O)c1ccccc1OCC(=O)O (stereo unspecified) | inactive |
| CCON=O | inactive |
| Clc1ccccc1Cl | inactive |
| CCC(N)Cc1c[nH]c2ccccc12 (stereo unspecified) | inactive |
| O[C@H]1[C@H]2[C@H](O)CCCN2C[C@H]1O | inactive |
| C[N+]1(C)C2CCC1CC(OC(=O)c1c[nH]c3ccccc13)C2 (stereo unspecified) | inactive |
| Clc1ccc(Cl)cc1 | inactive |

| Structure (SMILES) | Potency |
| --- | --- |
| CC(C)(O)C1C2OC(=O)C1C1(O)CC3OC34C(=O)OC2C14C (stereo unspecified) | inactive |
| O=[N+]([O-])C(Br)(CO)CO | inactive |
| CC(C)Nc1ccc(Nc2ccccc2)cc1 | 6.01 µM (active) |
| FC(F)OC(F)(F)C(F)Cl (stereo unspecified) | inactive |
| CC(=O)OO | inactive |
| CN1c2ccccc2C(NCCCCCCC(=O)O)c2ccc(Cl)cc2S1(=O)=O (stereo unspecified) | inactive |
| CCCC(C)C1(CC)C(=O)NC(=O)NC1=O (stereo unspecified) | inactive |
| C=CCN1CCC23c4c5ccc(O)c4O[C@H]2C(=O)CC[C@@]3(O)C1C5 (stereo partly specified) | inactive |
| ClC(Cl)(Cl)Cl | inactive |
| Oc1cc(Cl)c(Cl)cc1Cl | inactive |
| O=CC=O | inactive |
| CCCC(C)(COC(N)=O)COC(=O)NC1CC1 (stereo unspecified) | inactive |
| N#CN | inactive |
| O=C(CS(=O)C(c1ccccc1)c1ccccc1)NO (stereo unspecified) | inactive |
| ClC1C(Cl)C(Cl)C(Cl)C(Cl)C1Cl (stereo unspecified) | inactive |
| O=Cc1ccco1 | inactive |
| O=S(=O)(O)c1cc(O)ccc1O | inactive |
| CCCCNCC(O)c1ccc(O)cc1 (stereo unspecified) | inactive |
| O=C1CCCCC1CN1CCCCC1 (stereo unspecified) | inactive |

Reference: PubChem BioAssay (NCATS)
